This is a sample that favours compounds with a hit; in the whole collection about 19% have one here.
TDP1 inh = blocks human tyrosyl-DNA phosphodiesterase 1. 0.28% of 350,000 active. AID 485290. Potency, µM (highest dose often 130 µM), inactives show at the top dose activity change, negative = inhibition, hits mostly inhibitors. Q9NUW8. recombinant TDP1, AlphaScreen DNA substrate cleavage; note: potency is the fitted concentration of half-maximal effect; % is set by controls: 0 for no effect and ±100 for the full control effect; nearly all actives have a fitted effect of over 40% in size
Target sequence (Q9NUW8 whole entry, looked up): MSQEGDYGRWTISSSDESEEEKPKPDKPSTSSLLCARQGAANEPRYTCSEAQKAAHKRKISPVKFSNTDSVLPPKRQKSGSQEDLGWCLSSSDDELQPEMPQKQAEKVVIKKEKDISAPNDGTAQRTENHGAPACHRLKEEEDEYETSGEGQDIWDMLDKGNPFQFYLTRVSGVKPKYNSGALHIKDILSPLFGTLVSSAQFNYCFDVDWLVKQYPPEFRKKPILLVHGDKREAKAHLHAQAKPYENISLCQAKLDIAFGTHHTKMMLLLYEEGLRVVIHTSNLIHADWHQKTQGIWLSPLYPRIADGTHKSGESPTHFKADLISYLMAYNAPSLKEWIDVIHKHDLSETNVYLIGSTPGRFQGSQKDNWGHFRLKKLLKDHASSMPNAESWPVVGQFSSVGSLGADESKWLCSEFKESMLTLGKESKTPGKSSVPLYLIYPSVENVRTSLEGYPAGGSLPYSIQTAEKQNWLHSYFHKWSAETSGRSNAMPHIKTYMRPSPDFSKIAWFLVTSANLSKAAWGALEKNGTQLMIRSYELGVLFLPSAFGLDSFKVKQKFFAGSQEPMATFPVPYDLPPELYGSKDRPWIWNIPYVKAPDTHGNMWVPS
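Recombinant E. coli-expressed Tdp1 (1 nM) preincubated with compound 15 min at RT, then 5'-biotin/3'-phosphotyrosine-FITC DNA substrate (15 nM) added for 5 min. AlphaScreen beads (10 ug/ml) added, 10 min RT; tyrosine-FITC cleavage read as signal loss.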
TDP1 cell CPT = DT40-hTDP1 cell growth loss with CPT | 12% of 420,000 active | chicken DT40 Tdp1-/-;hTDP1 cells + 20 nM CPT, ATP luminescence, 48 h | Potency, µM (doses to about 46.2 µM), inactives show top-dose activity change, negative = growth inhibition, most hits filed as inhibitors | AID 686979; note: potency is the fitted concentration of half-maximal effect; % is set by controls: 0 for no effect and ±100 for the full control effect; nearly all actives have a fitted effect of over 55% in size
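Cell growth measured by CellTiter-Glo luminescence after a minimum 48 h, 37 C compound exposure with 20 nM CPT in Tdp1-knockout DT40 cells stably expressing hTDP1, seeded 400/well; qHTS titration format.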
TGFb inhibitor = blocks TGF-b signaling; HepG2 CAGA-GFP TGF-b/SMAD3 reporter, GFP fluorescence, 18 h; TGF-beta stimulated, 500 pg/mL final; Potency, µM (titrated, usually from 46.1 µM), inactives show top-dose activity, negative = inhibition, hits mostly inhibitors; 1.2% of 410,000 active; note: potency is the fitted concentration of half-maximal effect; % is set by controls: 0 for no effect and ±100 for the full control effect; nearly all actives have a fitted effect of over 65% in size
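Inhibition was scored as loss of TGF-beta-induced (500 pg/mL final, 18 hours, 37 degrees C) GFP in HEPG2 cells carrying a CAGA-GFP reporter, in DMEM with 1% FBS. Well GFP was summed per cell; Activity was normalised to unstimulated and stimulated DMSO wells, then concentration-response fitting.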
HepG2 viability = counter-screen for TGF-b inhibitors: cytotoxicity in HepG2 cells; 0.76% of 410,000 active; AID 588856; HepG2 CAGA-GFP viability, ATP luminescence, 18 h; Potency, µM (series often up to 46.1 µM), for the others: top-dose activity change, negative = cytotoxicity, hits mostly cytotoxic; note: potency is the fitted concentration of half-maximal effect
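CellTiter-Glo luminescence gave cytotoxicity after 18 hours at 37 degrees C. The cells were HepG2 CAGA-GFP in 1% FBS DMEM, stimulated with 500 pg/mL TGF-beta after compound addition. %Activity was normalised to no-cell wells (complete cell-killing) and DMSO (no toxicity), and curves were fitted and classified.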
TDP1 cell noCPT = qHTS for Inhibitors of human tyrosyl-DNA phosphodiesterase 1 (TDP1): qHTS in cells in absence of CPT; DT40 Tdp1-/- hTDP1 cells, no CPT, ATP luminescence, 48 h; Potency, µM (highest dose often 46.2 µM), without a hit: top-dose activity change, negative = growth inhibition, usual class: inhibitors; 15% of 420,000 active; note: potency is the fitted concentration of half-maximal effect; % is set by controls: 0 for no effect and ±100 for the full control effect; nearly all actives have a fitted effect of over 55% in size
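DT40 Tdp1-/-;hTDP1 cells, no CPT (DMSO vehicle only), 400 cells/well; compounds pin-transferred; ≥48 hr, 37 °C; CellTiter-Glo 30 min RT dark, luminescence read.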
IL-1B inflam inh = inflammasome signaling inhibition, IL-1 beta readout. AID 743279. activity change, % at 57.5 µM. THP-1 LPS/ATP IL-1B secretion, AlphaLISA, 16 h; hits give low values. 4.7% of 360,000 active; in the data active = activity change below about -50%; inconclusive = mostly about -30% to -49%; note: % is set by controls: 0 for no effect and ±100 for the full control effect
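Secreted IL-1B measured by AlphaLISA bead assay after 16 h compound exposure of THP-1 cells; compounds (final up to 57.5 uM) added 1 h before LPS (250 ng/mL) and ATP (1.25 mM) stimulation; lower signal means less secretion.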
The depositor's hits bear a star; ? = inconclusive; / = no result shown; [ ] = another dose, or the depositor's remark. Unless noted, calls come from the whole dose curve; as a rule, active = well fitted curve in the direction sought with a large enough effect; inconclusive = small, poorly fitted or top-dose-only effect, or another doubt; inactive = no such curve, though single readings can be large; an effect the other way counts as inactive or inconclusive.

SMILES	TDP1 inh	TDP1 cell CPT	TGFb inhibitor	HepG2 viability	TDP1 cell noCPT	IL-1B inflam inh
CC1=C(c2ccc(C)cc2)S(=O)(=O)NC1=NCc1cccc(F)c1	11%	-21%	-19%	-19%	?	/
COc1ccccc1Nc1cc(C(=O)NC2CCC(C)CC2)c2ccccc2n1 (centres undefined)	-2%	3%	-12%	-22%	-22%	/
CCc1ccc(Nc2n[n+](-c3ccccc3)c(-c3ccc(C(=O)O)cc3)s2)cc1	/	-29%	-1%	6%	-18%	0
COC(=O)c1ccc(CSc2ccc3nnc(-c4ccc(F)cc4)n3n2)o1	1%	?	10%	-2%	21µM*	-4
COC(=O)C(NC(=O)CCc1c(C)nc2c(-c3ccccc3)c(C)nn2c1C)C(C)C (centres undefined)	0%	?	?	-14%	26µM*	/
OCCNc1nc(Nc2ccccc2)nc2ccccc12	0%	10µM*	?	-5%	13µM*	/
Cc1ccc(CN(C(=O)COc2c(C)cccc2C)C2CCS(=O)(=O)C2)o1 (centres undefined)	5%	?	/	-16%	?	/
CCc1ccc(/C=C/C(=O)c2ccc(N3CCOCC3)cc2)cc1	-3%	?	-9%	-26%	?	-89*
OC1(c2ccccn2)COc2ccccc2O1 (centres undefined)	/	3%	25%	27%	10%	-14
CC(=O)Nc1cc(NC(C)=O)cc(C(=O)OCC(=O)N(c2ccccc2)C2CCS(=O)(=O)C2)c1 (centres undefined)	45µM*	10%	2%	1%	14%	-9
CNS(=O)(=O)c1cccc(C(=O)OCC(=O)NC(C)CCc2ccccc2)c1 (centres undefined)	/	-8%	14%	-3%	-19%	15
COc1ccc(S(=O)(=O)N(C)C)cc1NC(=O)c1ccc2c(c1)OCCO2	2%	-22%	2%	4%	-25%	-57*
O=C1N=C(N2CCCCC2)S/C1=C/C1=Cc2ccccc2OC1	4%	?	2%	5%	?	5
CC(Sc1nc2ccccc2c(=O)n1C)C(=O)Nc1ccc2c(c1)OCCO2 (centres undefined)	2%	8.2µM*	-8%	-21%	4.1µM*	22
CCOc1ccc(C(C)=O)cc1COc1ccc(C)nc1[N+](=O)[O-]	7%	?	-2%	-34%	?	11
Cc1ccccc1CSc1nc2cccnc2n1Cc1ccc(C(=O)NC2CC2)cc1	5%	?	-12%	-50%	?	/
CCC(Cc1ccccc1)NC(=O)CN1C(=O)COc2ccc(S(=O)(=O)N3CCCCCC3)cc21 (centres undefined)	5%	?	-15%	-20%	?	/
C[C@@H]1CCCCO[C@H](CN(C)C(=O)c2ccccc2)[C@@H](C)CN([C@H](C)CO)C(=O)c2cc(NC(=O)c3ccncc3)ccc2O1	/	8%	5%	-2%	12%	19
Cc1ccc(S(=O)(=O)N2CCN(C(=O)c3cc4c(s3)CCC(C)C4)CC2)cc1 (centres undefined)	-9%	?	1%	2%	16µM*	6
O=C(NC(=S)Nc1ccccc1N1CCCC1)c1ccc(-c2cccc([N+](=O)[O-])c2)o1	3%	?	-5%	-13%	?	?
CCc1c(C)nc2ncnn2c1N1CCCC(C(=O)NCCc2ccccc2)C1 (centres undefined)	-4%	?	1%	-22%	21µM*	9
O=C(/C=C/c1c(Cl)nc2ccccn12)N1CCN(c2ccc(F)cc2)CC1	79µM*	?	-12%	11%	26µM*	77
O=C(NNc1ccc([N+](=O)[O-])cc1[N+](=O)[O-])C1C2CCCCC21 (centres undefined)	-1%	-9%	?	-24%	?	-16
COc1ccccc1C(=O)OCCc1ccccc1	/	1%	10%	-4%	-7%	-8
COc1ccc(Cl)cc1NC(=O)Cn1cnc2sc(C)c(S(=O)(=O)N3CCN(c4ccccc4OC)CC3)c2c1=O	3%	7.3µM*	0%	0%	7.3µM*	/
SMILES	TDP1 inh	TDP1 cell CPT	TGFb inhibitor	HepG2 viability	TDP1 cell noCPT	IL-1B inflam inh
Cn1c(=O)[nH]c(=O)c2c1nc(Sc1nc3ccccc3s1)n2Cc1ccccc1	2%	8.2µM*	-5%	-21%	6.5µM*	-4
CC1(C)C2CC=C(/C=N/NC(=O)c3ccc(O)cc3)C1C2 (centres undefined)	8%	5%	-13%	-9%	-19%	-54*
O=C1CC(c2ccccc2)CC2=C1C(c1ccccn1)Nc1ccccc1N2 (centres undefined)	0%	1%	-15%	-7%	3%	9
COc1ccc(C(=O)C[C@@H]2OC3CCCCC3N2S(=O)(=O)c2ccc(C)cc2)cc1OC (some centres undefined)	/	16µM*	/	/	16µM*	-11
O=C1CCC[C@@H]2C[C@@]3(C[C@@H]4CCN1[C@H]24)Nc1cc(Cl)ccc1NC3=NCc1ccccc1	/	?	?	1%	?	24
CC(SC1=NCCS1)C(=O)Nc1nnc(-c2ccc(Br)cc2)s1 (centres undefined)	2%	?	-11%	-23%	?	-20
CC[n+]1c(C)sc2c(C)cc(C)cc21	0%	23µM*	-5%	-13%	?	93
CCCc1ncc(CN2CCC(C(=O)Nc3cccc(-c4cscn4)c3)CC2)cn1	13%	?	?	-38%	29µM*	-8
Cc1cc(/C=N/n2cnnc2)c(C)n1-c1ccc2c(c1)OCO2	3%	?	4%	-12%	-23%	-1
COc1ccc(Cn2ccnc2SCC(=O)Nc2ccccc2)cc1	9%	-12%	-20%	-42%	-12%	0
CCn1c(COC(=O)CNC(=O)c2ccccc2F)nc2cc(S(=O)(=O)N(C)C)ccc21	/	-13%	1%	-5%	22%	5
C/C(=N\NC(=O)COc1ccccc1-c1ccccc1)c1cccnc1	2%	?	?	2%	21µM*	19
CN(CCc1ccccc1)C(=O)c1ccc(NC(=O)Cc2cccc(NC(=O)C3CCN(C(=O)c4ccccc4)CC3)c2)cc1	/	?	-4%	-28%	?	-9
COc1ccccc1N1CCN(C(=O)c2oc3ccccc3c2N)CC1	5%	?	-1%	-30%	?	/
NNC(=O)c1cc(O)c(O)c(O)c1	/	15µM*	?	-2%	?	1
Cc1ccc(-c2c(C(=O)N3CCN(c4cccc(C)c4)C(C)C3)oc(=O)c3ccccc23)cc1 (centres undefined)	2%	15µM*	?	-35%	?	/
CCOC(=O)c1cc(S(=O)(=O)N2CCN(c3cc(Cl)ccc3C)CC2)[nH]n1	3%	12µM*	?	-39%	?	/
C=Cc1ccc(Cn2c(=O)cc(C)c3c(C)nn(-c4ccccc4)c32)cc1	6%	-24%	-12%	-12%	1%	/

Source: PubChem BioAssay
